The list is not random: actives were taken first. Their share in the collection is about 7.3%.
FLuc counter: qHTS profiling assay for firefly luciferase inhibitor/activator using purifed enzyme and Km concentrations of substrates (counterscreen for miR-21 project). Luciferin 4-monooxygenase (Photinus pyralis), P08659. purified FLuc, Km substrates, luminescence inhibition. Potency, µM (doses to about 57.5 µM), without a hit: at the highest dose activity change, negative = inhibition, hits mostly inhibitors. 6.9% of 360,000 active. AID 588342, 2011;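 note: plate controls were vehicle for no effect and reference inhibitor for full effect; nearly all actives have a fitted effect of over 55% in size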
Target sequence (P08659 whole entry, looked up): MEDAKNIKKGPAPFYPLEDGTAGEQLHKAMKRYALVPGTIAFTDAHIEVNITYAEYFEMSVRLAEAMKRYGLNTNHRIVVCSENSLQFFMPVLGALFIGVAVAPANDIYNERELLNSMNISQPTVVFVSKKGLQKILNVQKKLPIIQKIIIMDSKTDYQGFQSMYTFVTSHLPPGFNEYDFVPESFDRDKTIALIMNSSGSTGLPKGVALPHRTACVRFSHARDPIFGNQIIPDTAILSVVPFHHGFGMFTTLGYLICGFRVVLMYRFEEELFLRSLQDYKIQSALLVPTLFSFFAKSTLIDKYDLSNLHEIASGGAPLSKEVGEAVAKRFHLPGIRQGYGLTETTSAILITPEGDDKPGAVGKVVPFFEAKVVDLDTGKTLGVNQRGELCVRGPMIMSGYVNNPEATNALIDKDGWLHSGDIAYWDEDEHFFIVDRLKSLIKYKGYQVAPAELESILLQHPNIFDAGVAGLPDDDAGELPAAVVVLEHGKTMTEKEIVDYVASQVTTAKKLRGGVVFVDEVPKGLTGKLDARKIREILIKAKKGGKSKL
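Purified P. pyralis luciferase (10nM final) with 10uM D-luciferin and 10uM ATP (Km levels) in 50mM Tris acetate pH 7.5, 10mM Mg acetate, 0.01% Tween-20, 0.05% BSA; qHTS 6-point titration, ~60 µM downward; luminescence read.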
NPC1 prom act: qHTS Assay for NPC1 Promoter Activators; Huh7 NPC1 promoter luciferase reporter, 24 h; Potency, µM (highest dose often 9.22 µM), for inactives: at the top dose activation, hits mostly activators; 2.4% of 320,000 active; note: % of control where 0% means no effect; nearly all actives have a fitted effect of over 60% in size
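Stably transfected Huh7 (NPC1 promoter→luciferase), 1500 cells/well in Opti-MEM + 10% FBS, 2 h settle, then compound 24 h at 37 °C. Luminescence after 10 min with Amplite reagent.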
ELG1 genotox: qHTS screen for small molecules that induce genotoxicity in human embryonic kidney (HEK293T) cells expressing luciferase-tagged ELG1 | HEK293T ELG1-luciferase reporter, luminescence, 16 h | 1.3% of 330,000 active | Potency, µM (top dose mostly 46 µM), for the others: top-dose activity change, positive = activation, usual class: activators | AID 504466, 2011; note: % of control where 0% means no effect; nearly all actives have a fitted effect of over 60% in size
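After overnight (16 hr) compound treatment at 37 °C, ELG1-luciferase HEK293T cells were lysed with ONE-Glo; luminescence quantified 30 min later at room temperature.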
SMN2 splice up: qHTS Assay for Enhancers of SMN2 Splice Variant Expression; HEK293 SMN2-luciferase splicing reporter, luminescence, 30-36 h; Potency, µM (highest dose often 46.1 µM), for the others: at the highest dose activity change, positive = activation, usual class: activators; 2.8% of 210,000 active; note: % of control where 0% means no effect; nearly all actives have a fitted effect of over 55% in size
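HEK293 cells carry an SMN2 minigene-luciferase reporter in which exon 7 inclusion puts luciferase in frame. Cells were seeded at 2000 cells/well, attached for 10-12 hours, then exposed to compounds for 30-36 hours at 37C before ONE-Glo luminescence.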
KinaseGlo FLuc: Counterscreen for Luciferase (Kinase-Glo TM) Inhibition; Luciferin 4-monooxygenase (Photuris pensylvanica), Q27757; Kinase-Glo luciferase, ATP luminescence, 8 min; Potency, µM (titrated, usually from 38.3 µM), for the others: at the highest dose activity change, negative = inhibition, most hits filed as inhibitors; 0.28% of 200,000 active; AID 1379, 2008; note: % is set by controls: 0 for no effect and ±100 for the full control effect; nearly all actives have a fitted effect of over 60% in size
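Kinase-Glo luciferase light output from ATP and luciferin was measured with 10 uM ATP, within the enzyme's linear range. Buffer: 50 mM imidazole pH 7.2, 50 mM KCl, 7 mM MgCl2, 0.01% Tween 20, 0.05% BSA; luminescence read after 8 min at ambient temperature.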
Rab9 promoter act: qHTS Assay for Rab9 Promoter Activators; Potency, µM (doses to about 9.22 µM), inactives show at the top dose activation, negative = inhibition, hits mostly activators; 2.8% of 320,000 active; Huh7 Rab9 promoter-luciferase reporter, luminescence, 24 h; AID 485297, 2010; note: % of control where 0% means no effect; nearly all actives have a fitted effect of over 60% in size
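Steps: seed 1500 Huh7 Rab9-luc cells per well, rest 2 h at 37 °C; add compound in DMSO; incubate 24 h; add luciferase reagent, 10 min ambient; read luminescence.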
* hit, by the source's call; ? = inconclusive; / = no result given; [ ] = another dose, or the depositor's remark. Calls come from the whole dose curve; as a rule, active = well fitted curve in the direction sought with a large enough effect; inconclusive = small, poorly fitted or top-dose-only effect, or another doubt; inactive = no such curve, though single readings can be large; an effect the other way counts as inactive or inconclusive. Potency is the fitted concentration of half-maximal effect.

SMILES	FLuc counter	NPC1 prom act	ELG1 genotox	SMN2 splice up	KinaseGlo FLuc	Rab9 promoter act
C=CCn1c(=NC(=O)c2cc(Cl)sc2Cl)sc2cc(S(N)(=O)=O)ccc21	-2%	-3%	-1%	-25%	-2%	-4%
c1ccc(CNc2ccnc(-c3ccc4c(c3)OCO4)n2)cc1	/	/	/	13µM*	-3%	/
O=C(NCCCN1CCOCC1)c1cc(-c2ccc(F)cc2)nc2ccccc12	?	0%	3%	/	/	-1%
O=C(N/N=C/c1cc2c(cc1Cl)OCO2)c1ccc2c(c1)OCCO2	7.6µM*	4%	9%	/	/	19%
COc1ccc(NC(=O)CNc2cc(C)ccc2C)cc1S(=O)(=O)N1CCOCC1	-2%	-4%	1%	/	/	0%
O=C(COC(=O)c1ccc(O)cc1)c1ccc2c(c1)OCCO2	1.2µM*	3.5µM*	5.2µM*	/	/	4µM*
CSc1cccc(N2C(=O)N(CC(=O)NCc3ccccc3Cl)c3ccccc3S2(=O)=O)c1	-1%	/	/	/	/	/
Cn1c(SCC(=O)c2ccccc2)nnc1-c1ccco1	21µM*	26%	?	14%	-4%	?
N=C1C(c2nc3ccccc3s2)=C(O)CN1Cc1ccco1	?	?	9.2µM*	?	3%	?
CCOc1ccc(/C=C/C(=O)Oc2ccccc2)cc1	1.5µM*	-4%	5%	/	/	12%
Nc1ccc(Cl)c(-c2nc3ncccc3o2)c1	?	20%	6%	?	0%	16%
CCn1nc2cc(C(=O)NCC34CC5CC(CC(C5)C3)C4)ccc2c1OC	-14%	-3%	1%	-24%	6%	-11%
Cn1ncc(Br)c1C(=O)NC1CCCCC1	0%	0%	-9%	/	/	-2%
CCc1ccccc1NC(=O)CSc1ncc(S(=O)(=O)c2ccccc2)c(=O)[nH]1	?	/	/	-1%	/	/
COCCCNC(=S)NNC(=O)c1cc(-c2cccnc2)nc2ccccc12	11µM*	0%	4%	/	/	-3%
COc1ccc(-c2cc(C(=O)N3CCN(c4ccccc4O)CC3)c3ccccc3n2)cc1OC	9.5µM*	21%	-19%	/	/	-2%
COc1ccc2nc(NC(=O)c3ccccc3O)sc2c1	0.13µM*	1.3µM*	?	/	/	0.79µM*
COc1ccc(-n2nc(C(=O)N3CCN(c4ccc(F)cc4)CC3)c3ccccc3c2=O)c(OC)c1	6%	9%	-7%	-5%	4%	1%
CC[C@@]1(C(=O)OC)N[C@H](CN(C)S(=O)(=O)c2ccc(OC)cc2)[C@@H]2C(=O)N(C)C(=O)[C@@H]21	/	/	1%	/	/	/
C/C(=N\Nc1nncc2ccccc12)c1ccc(OCC(=O)N(C)C)cc1	12µM*	27%	15%	/	/	?
CC(=O)Nc1cccc(NC(=O)C(=O)c2cn(CC(=O)N3CCCCC3)c3ccccc23)c1	8.5µM*	22%	8%	17%	-6%	?
C=CCOc1c(/C=N\NC(N)=O)cccc1OC	-1%	-9%	1%	/	/	0%
O=C(CSc1nc2ccsc2c(=O)n1Cc1ccccc1)NCc1ccco1	3%	1%	-2%	-8%	0%	-3%
CCCN(CCO)Cc1cccc(Oc2ccccc2)c1	-2%[2.3 µM]	-4%	0%	/	-2%	1%
O=C(NCc1ccc(F)cc1)c1noc2c1CCCCC2	-12%	1%	0%	-5%	2%	4%
SMILES	FLuc counter	NPC1 prom act	ELG1 genotox	SMN2 splice up	KinaseGlo FLuc	Rab9 promoter act
Cc1nc2ccccn2c1-c1csc(Nc2cccc(O)c2)n1	-7%	1%	2%	/	-3%	-1%
COC(=O)c1[nH]c2cc(C)ccc2c1NC(=O)CN1CCCc2ccccc21	24µM*	?	5%	10%	-1%	?
Cc1ccc2nc(-c3ccc(S(=O)(=O)N4CCOCC4)cc3)cn2c1	-10%	2%	23µM*	5%	2%	15%
O=C(Nc1ncccn1)C1CCCCC1	0%	-5%	-2%	/	-4%	-13%
COc1ccc(OCCNC(=O)CCCO)cc1	-1%	4%	2%	/	/	-3%
CN(C)S(=O)(=O)c1cccc(C(=O)NCCc2ccccc2)c1	7.6µM*	0.79µM*	12%	11µM*	1%	1.4µM*
O=C(c1cc(COc2ccc(F)cc2F)on1)N1CCSCC1	15µM*	?	21µM*	/	1%	2.5µM*
COc1cccc(C(=O)/C=C/Nc2ccc(S(=O)(=O)Nc3ccc(C(C)=O)cc3)cc2)c1	?	-1%	11%	/	/	0%
Cc1ccc(-c2noc(-c3ccoc3C)n2)cc1	3µM*	?	15µM*	?	-19%	-6%
c1ccc2[nH]c(-c3cscn3)nc2c1	13µM*	?	?	13µM*	-18%	?
CC1=CCC(COC(=O)Nc2ccccc2)CC1 (stereo unspecified)	6.7µM*	2.8µM*	?	18µM*	?	4µM*
O=C(N/N=C\c1ccc2c(c1)OCO2)c1ccco1	8.5µM*	3.2µM*	15µM*	/	/	1.8µM*
Cc1ccc(-c2cc(=O)[nH][nH]2)c(C)c1	0%	1%	-3%	12%	3%	-10%
O=C(NCc1ccc(Cl)cc1)C1CCN(S(=O)(=O)c2ccccc2)CC1	0%	-2%	-6%	4%	-4%	-9%
Cc1noc(-c2ccc(-c3noc(-c4cccc(Cl)c4)n3)cc2)n1	-2%	/	/	/	/	/
COc1ccccc1Nc1nnc(SCC2CCCCO2)s1 (stereo unspecified)	1.5µM*	3.5µM*	?	?	8.9µM*	2.5µM*
COc1ccc(OC)c(/C=N/NC(=O)c2ccc3nc[nH]c3c2)c1	?	3%	-4%	/	/	0%
Cc1cc(C(=O)CSc2nnc(C3COc4ccccc4O3)n2C)c(C)n1-c1ccc(F)cc1 (stereo unspecified)	-6%[2.3 µM]	3%	-8%	-20%	0%	-5%
CC(C)(C)C(=O)Nc1ccc(-c2nc3ccc(NC(=O)C(C)(C)C)cc3[nH]2)cc1	1.9µM*	/	/	?	/	/
CC1=NN(c2ccccc2)C(=O)/C1=C\c1sccc1C	7.6µM*	-5%	4%	/	/	-2%
CC1CN(C(=S)SCCN2Cc3ccccc3C2=O)CC(C)O1 (stereo unspecified)	-10%	1%	0%	-19%	-2%	8%
O=C(O)CCCC(=O)Nc1ccc(N2CCCC2)cc1	15µM*	4%	1%	-12%	1%	6%
Fc1ccccc1NC(=S)NCCc1cccc(Cl)c1	24µM*	?	16%	/	/	?
